Test results from PubChem BioAssay (Tox21).
Where “and” joins values, the source holds several entries; their conditions need not be identical. Equal entries are not always repeated. Results filed as inconclusive are left out. Values without a mark were called inactive. Calls of active or inactive are those of the source. The call rests on the fitted dose curve; in most records, active means well fitted cell-killing curve with a large enough effect in the repeat runs; inconclusive means weak or mixed curves, or effect the other way; inactive means flat fitted curve, though single readings scatter.
On the % scale 0 is the no-effect control and ±100 the full control effect.

Assay: cAMP Responsive Elements (CRE) small molecule agonists, cell-based qHTS assay: qHTS cell viability counter screen (AID 2060914); further: nearly all actives have a fitted effect of over 50% in size
Details: CRE-bla HEK293T viability, CellTiter-Glo luminescence, 5 h; series mostly up to 92.4 µM; activity change, negative = cytotoxicity: at the top concentration
Procedure, shortened: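 Cells are seeded and incubated 18 h, treated with compounds in DMSO for 3 h, read for the bla reporter, then given CellTiter-Glo; luminescence is measured after 30 min at room temperature.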
With `OC1CCCC1` the Potency was “inactive”.
For `O=C1CCC/C=C\CCCCCCCCCC1`, the “activity change, negative = cytotoxicity” value was -1.34%.
In the case of `Oc1ccc(C(O)CNCCCCCCNCC(O)c2ccc(O)c(O)c2)cc1O` (stereo not given), the “activity change, negative = cytotoxicity” value is reported as -0.505% [at 42.5 µM].
For `CC(C)=CCNc1ncnc2c1ncn2[C@@H]1O[C@H](CO)[C@@H](O)[C@H]1O`, the “activity change, negative = cytotoxicity” value was -17.5% [at 42.5 µM].
In the case of `COc1ccc(C(=O)c2cccc(O)c2)c(OC)c1`, the “activity change, negative = cytotoxicity” value is reported as 7.24%.
For `CN[C@H]1CC[C@@H](c2ccc(Cl)c(Cl)c2)c2ccccc21`, the “activity change, negative = cytotoxicity” value was 4.55% [at 42.5 µM].
For `CCN(CC)c1ccc(C(=C2C=CC(=[N+](CC)CC)C=C2)c2cc(S(=O)(=O)O)ccc2S(=O)(=O)[O-])cc1`, the “activity change, negative = cytotoxicity” value was -13.7% [at 42.5 µM].
With `CCCCCCCCCCCCCCCCN` the “activity change, negative = cytotoxicity” value was -1.17% [at 42.5 µM].
For `COCCc1ccccn1`, the “activity change, negative = cytotoxicity” value was 19.1% [at 42.5 µM].
In the case of `Cc1ccccc1C`, the “activity change, negative = cytotoxicity” value is reported as 1.1%.
For `NCCN1CCNC1=O`, the “activity change, negative = cytotoxicity” value was 0.75%.
With `CN1CCN(C)CC1` the “activity change, negative = cytotoxicity” value was 3.48%.
In the case of `CC(C)(C)c1cc(CCC(=O)NCCCCCCNC(=O)CCc2cc(C(C)(C)C)c(O)c(C(C)(C)C)c2)cc(C(C)(C)C)c1O`, the “activity change, negative = cytotoxicity” value is reported as 0.729%.
With `O=C(O)Cc1ccc(-c2ccccc2)cc1` the “activity change, negative = cytotoxicity” value was -6.49% [at 42.5 µM].
With `CC(C)C[P+](C)(CC(C)C)CC(C)C` the “activity change, negative = cytotoxicity” value was 3.75%.
For `CC(C)(CCl)c1ccccc1`, the “activity change, negative = cytotoxicity” value was -9.38%.
With `Cc1ccc(C(C)NC(=O)[C@@H](NC(=O)OC(C)C)C(C)C)cc1` (stereo not given in full) the “activity change, negative = cytotoxicity” value was 4.35%.
With `C=C(CC(=O)O)C(=O)O` the “activity change, negative = cytotoxicity” value was -0.543%.
In the case of `C[C@]12CCC(=O)C=C1CC[C@@H]1[C@@H]2CC[C@@]2(C)[C@H]1CC[C@]2(O)C(=O)CO`, the “activity change, negative = cytotoxicity” value is reported as 0.0809% [at 42.5 µM].
In the case of `CCOC(=O)C(=O)CCc1ccccc1`, the “activity change, negative = cytotoxicity” value is reported as 17.5% [at 42.5 µM].
In the case of `Cc1cc(O)ccc1O`, the “activity change, negative = cytotoxicity” value is reported as 10.7%.
For `c1ccc2c(c1)CCCC2C1=NCCN1` (stereo not given), the “activity change, negative = cytotoxicity” value was 7.4% [at 42.5 µM].
In the case of `CC(=O)c1ccc2ccc3ccccc3c2c1`, the “activity change, negative = cytotoxicity” value is reported as -25%.
In the case of `COCC(=O)Nc1c(I)c(C(=O)NCC(O)CO)c(I)c(C(=O)N(C)CC(O)CO)c1I` (stereo not given), the “activity change, negative = cytotoxicity” value is reported as -6.23% [at 42.5 µM].
In the case of `CN1CCN(c2cc3c(nn2)Oc2ccccc2N3C)CC1`, the activity change, negative = cytotoxicity is reported as 1.04% [at 18.9 µM].
With `CCOc1ccc([N+](=O)[O-])cc1` the “activity change, negative = cytotoxicity” value was -20.2%.
For `CCN(CC)CCCC(C)Nc1ccnc2cc(Cl)ccc12` (stereo not given), the activity change, negative = cytotoxicity was -0.2% [at 8.39 µM] and -0.0045% [at 18.9 µM].
With `CC1(C)CCC[C@]2(C)[C@H]3CC(=O)O[C@]3(C)CC[C@@H]12` the “activity change, negative = cytotoxicity” value was -19.7%.
With `O=S(=O)(O)c1cc(O)c2ccc(Nc3ccccc3)cc2c1` the “activity change, negative = cytotoxicity” value was -0.323%.
With `CCN(CC)C(=S)SSC(=S)N(CC)CC` the Potency was “inactive”.
For `Cc1ccc(N(C)C)cc1`, the Potency was “inactive”.
In the case of `O=C(O)c1ccccc1NCCc1ccccc1`, the “activity change, negative = cytotoxicity” value is reported as 6.4% [at 42.5 µM].
For `Oc1ccc(Sc2ccc(O)cc2)cc1`, the “activity change, negative = cytotoxicity” value was 12.1%.
With `Cc1cncc(C)c1` the “activity change, negative = cytotoxicity” value was 1.72%.
With `CCN(CC)CCNC(C(=O)OCCC(C)C)c1ccccc1` (stereo not given) the “activity change, negative = cytotoxicity” value was 7.19% [at 42.5 µM].
With `C[N+](C)(C)CCOC(N)=O` the “activity change, negative = cytotoxicity” value was 1.09% [at 42.5 µM].
For `COc1cc(NS(=O)(=O)c2ccc(N)cc2)ncn1`, the “activity change, negative = cytotoxicity” value was -0.0984% [at 42.5 µM].
In the case of `CC(Cc1ccc(O)c(O)c1)C(C)Cc1ccc(O)c(O)c1` (stereo not given), the “activity change, negative = cytotoxicity” value is reported as -0.843%.
For `Cc1onc(-c2c(Cl)cccc2Cl)c1C(=O)N[C@@H]1C(=O)N2[C@@H]1SC(C)(C)[C@@H]2C(=O)O`, the “activity change, negative = cytotoxicity” value was -2.69% [at 42.5 µM].
With `CN(C)Cc1cc(C(C)(C)C)c(O)c(C(C)(C)C)c1` the “activity change, negative = cytotoxicity” value was -6.44%.
